Measured values reported in PubChem BioAssay (NCI).
This is part of a sample that, as a whole, favours compounds with a hit. Of some 83,000 tested, about 20% had one in any assay.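 For each line, cells grew in 96-well plates with the test compound present at a single concentration for 48 hours.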 Active and inactive are the calls of the source. The calls were made as follows: active = growth percent below 10; inactive = the rest.

What follows are compounds tested on TK-10 renal (assay: NCI-60 one-dose screen, 48 h (100 = growth as untreated, 0 = no growth, -100 = all killed)). Details: 10 µM.

Row | SMILES | growth
1 | CCC(c1ccc(OC)cc1)C(CC)c1ccc(O)c(CN2CCN(C)CC2)c1 (centres undefined) | 72.2% (inactive)
2 | CC[C@@H](C(=O)[C@H](C)[C@H](O)[C@@H](C)[C@H]1O[C@H]([C@@H](CC)C(=O)N(CC)CC)CC[C@H]1C)C1O[C@]2(C=C[C@@H](O)[C@]3(CC[C@@](C)([C@H]4CC[C@](O)(CC)[C@H](C)O4)O3)O2)[C@H](C)C[C@@H]1C (some centres undefined) | 24.3% (inactive)
3 | O=C(NCCCNS(=O)(=O)c1ccc(Cl)cc1)Nc1ccc(-n2cc(-c3ccncc3)c(-c3ccc(Cl)c(O)c3)n2)cc1 | 62.5% (inactive)
4 | Nc1ncnc2c1ncn2C1(CO)OCC(O)C(O)C1O (centres undefined) | 87.3% (inactive)
5 | CC[C@H]1OC(=O)[C@H](C)[C@@H](O[C@H]2C[C@@](C)(OC)[C@@H](O)[C@H](C)O2)[C@H](C)[C@@H](O[C@@H]2O[C@H](C)C[C@H](N(C)C)[C@H]2O)[C@](C)(OC)C/C(C)=C2/O[C@@]1(C)C=C2C | 97.4% (inactive)
6 | S=C(NCc1ccccc1)NCc1ccccc1 | 83.2% (inactive)
7 | Cc1ccc(Cl)cc1NC(=O)CCl | 96% (inactive)
8 | CCC(C)[C@H](NC(C)=O)C(=O)N[C@@H](CCCNC(=N)N)C(=O)N[C@@H](CCCCN)C(=O)N[C@@H](CC1CCC(O)CC1)C(=O)NC(C(=O)N[C@@H](CCSC)C(=O)N[C@@H](CCCNC(=N)N)C(=O)N[C@@]1(C)CCC/C=C\CCC[C@@](C)(C(=O)NC(C(=O)N[C@@H](CCC(=O)O)C(=O)N[C@@H](CC(C)C)C(=O)N[C@H](C(=O)N[C@@H](CCC(=O)O)C(N)=O)C(C)C)[C@@H](C)O)NC(=O)[C@H](CCC(N)=O)NC(=O)[C@H](CC(C)C)NC(=O)[C@H](CC(C)C)NC1=O)[C@@H](C)O (some centres undefined) | 96.4% (inactive)
9 | COC(=O)C1(O)NC(=C(C#N)C#N)C(C#N)=C1C(=O)c1ccc(OC)c(OC)c1 (centres undefined) | 122% (inactive)
10 | NC(N)=N/N=C(\c1ccccc1)C(O)c1ccccc1 (centres undefined) | 94.2% (inactive)
11 | CCOC(=O)c1cc(C(=O)c2ccc(F)cc2F)n2ccccc12 | 115% (inactive)
12 | CC(C)(C)OC(=O)N1CCc2c(sc3ncnc(N/N=C/c4ccccc4Br)c23)C1 | 79.6% (inactive)
13 | CN(C)CCCOc1ccc(NC2=C(Cl)C(=O)C(Nc3ccc(OCCCN(C)C)cc3)=C(Cl)C2=O)cc1 | -98.7% (active)
14 | Cc1ccc(NCCN(C)CC(C)O)c2c(=O)c3ccccc3sc12 (centres undefined) | 45% (inactive)
15 | CCCCN(CCCC)C(=O)[C@H](CC)[C@@H]1CC[C@@H](C)[C@@H]([C@H](C)[C@@H](O)[C@@H](C)C(=O)[C@H](CC)C2O[C@]3(C=C[C@@H](O)[C@]4(CC[C@@](C)([C@H]5CC[C@](O)(CC)[C@H](C)O5)O4)O3)[C@H](C)C[C@@H]2C)O1 (some centres undefined) | 18.6% (inactive)
16 | NC(=O)c1cccc(-n2ccc3cc(NC(=O)Nc4ccc(Cl)c(C(F)(F)F)c4)ccc32)n1 | 83.7% (inactive)
17 | CCOc1ccccc1/C=N\N=C\c1ccccc1O | 121% (inactive)
18 | O=C(Nc1cc(Cl)cc2c1-c1ccc(Cl)cc1C2O)C(Cl)Cl (centres undefined) | 118% (inactive)
19 | CCN(CC)CCCOc1cccc2c1C(=O)c1cccc(OCCCN(CC)CC)c1C2=O | 38.8% (inactive)
